Growth inhibition data for 21 compounds are collected here from PubChem BioAssay (NCI).

Assay [1] in a line: NCI Yeast Anticancer Drug Screen. Data for the rad50 strain (AID 155).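 Also: 0% = growth of vehicle-only cultures of the same strain.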 Conditions: S. cerevisiae rad50 strain growth inhibition; at 50.0 µM; stronger effect = higher value. In short, it runs like this:
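Relative growth inhibition (compound vs vehicle) was measured in yeast with a defined repair-gene alteration.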

Assay [2] can be described thus: NCI Yeast Anticancer Drug Screen. Data for the mec2-1 strain (AID 157). As to conditions: S. cerevisiae mec2-1 strain, at 50.0 µM, stronger effect = higher value. The gist of the method:
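Vehicle-treated cultures served as reference for growth inhibition of compound-exposed mec2-1 yeast.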

The nature of assay [3]: NCI Yeast Anticancer Drug Screen. Data for the sgs1 mgt1 strain (AID 161).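 Also: 0% = growth of cultures given vehicle only.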 Conditions: S. cerevisiae sgs1 mgt1 strain, at 50.0 µM, stronger effect = higher value. In short, it runs like this: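 Mutant yeast exposed to compound; growth scored against vehicle-only wells.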
Assay [4] is described as follows: NCI Yeast Anticancer Drug Screen. Data for the cln2 rad14 strain (AID 165).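 Also: 0% = growth equal to vehicle treated cultures.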 Conditions: S. cerevisiae cln2 rad14 strain, at 50.0 µM, stronger effect = higher value. In short, it runs like this:
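Each compound was tested on cln2 rad14 yeast. Inhibition of growth was calculated against vehicle-exposed controls.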

The nature of assay [5]: NCI Yeast Anticancer Drug Screen. Data for the bub3 strain (AID 167). As to conditions: S. cerevisiae bub3 mutant strain, at 50.0 µM, stronger effect = higher value. The gist of the method:
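Screening used yeast with an engineered genetic alteration affecting cell cycle control. Compound-exposed cultures were compared with vehicle cultures, and reduced growth was taken as inhibition.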

Assay [6] in a line: NCI Yeast Anticancer Drug Screen. Data for the mlh1 rad18 strain (AID 175). Conditions: S. cerevisiae mlh1 rad18 strain growth inhibition; at 50.0 µM; stronger effect = higher value. In short, it runs like this:
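Vehicle-treated cultures served as the reference for growth inhibition in a yeast strain carrying DNA damage repair alterations exposed to each compound.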

This is part of a sample that, as a whole, favours compounds with a hit. Of some 79,000 tested, about 15% had one in any assay. Unmarked numbers belong to inactive results. The source made the active and inactive calls. Rule as the data show it: active = growth inhibition above about 70%; inactive = the rest. Where a SMILES comes first, the peptide text is derived from it. [ ]: non-standard residue; d: D form. The star is where a group is joined. ξ: configuration not given here. ξPhe(4-NO2) = NC(Cc1ccc([N+](=O)[O-])cc1)C(=O)O; Boc = CC(C)(C)OC(=O)*; OBn = c1ccc(CO*)cc1

With `Cc1cc(NS(=O)(=O)c2ccc(NC(=O)c3cccc4c(N)c5ccccc5nc34)cc2)no1`, the growth inhibition in assay [1] was 34.1%; in assay [2] it was 14.9%; in assay [3], 29.3%; in assay [4], 39.5%; in assay [5], 3.85%; in assay [6] it was 37%.
As to `CCCCCCOC(=O)NC1c2ccccc2Oc2ccccc21`, the growth inhibition in assay [1] is -0.35%; in assay [2], 7.15%; in assay [3] it was 10.1%; in assay [4] it was -7.2%; in assay [5] it was 7.45%; in assay [6], 3.15%.
In the case of `O=C1CCCC/C1=C\c1ccc([N+](=O)[O-])cc1`, the growth inhibition in assay [1] was 28.4%; in assay [2] it was 27.9%; in assay [3], 29.4%; in assay [4] it was 10.1%; in assay [5], 21.8%; in assay [6], 40.4%.
For `CCN(CC)CCn1[nH]c2c3ccc(=O)cc3sc3c(NCCN)ccc1c32`, the growth inhibition is 13.3% in assay [1]; -3.35% in assay [2]; -12.7% in assay [3]; -5.55% in assay [4]; 2.5% in assay [5]; -2.4% in assay [6].
On to `CC(=O)C1C(=O)OC2C3C=CC(C3)C2C1=O` (stereo unspecified), for which the growth inhibition in assay [1] is 14.9%; in assay [2], 21.1%; in assay [3], 0.9%; in assay [4], -4.7%; in assay [5], 20.1%; in assay [6], 42.6%.
Regarding `CC(C)(C)OC(=O)NC(Cc1ccc([N+](=O)[O-])cc1)C(=O)NCC(=O)OCc1ccccc1` (stereo unspecified) (Boc-[ξPhe(4-NO2)]-Gly-OBn), the growth inhibition in assay [1] was -17.4%; in assay [2], 8.45%; in assay [3], 7.05%; in assay [4], 32.5%; in assay [5], -5.5%; in assay [6], -9%.
For `COC(=O)/C=C/c1ccc(OP(=O)(O)O)c(OC)c1`, the growth inhibition in assay [1] was -22.1%; in assay [2], -8.9%; in assay [3], -30.6%; in assay [4], -20.6%; in assay [5], -56.7%; in assay [6], -15.4%.
With `CC(=O)Nc1cc(NC(C)=O)c(N=O)c(NC(C)=O)n1`, the growth inhibition was -19.5% in assay [1]; -13.2% in assay [2]; -0.7% in assay [3]; -3.45% in assay [4]; -15.8% in assay [5]; 7.35% in assay [6].
For the compound `O=C(CCCCCCCCC(=O)NC1CCCCC1)NC1CCCCC1`, the growth inhibition in assay [1] was -13.2%; in assay [2], -26.5%; in assay [3] it was -21.6%; in assay [4], -20.8%; in assay [5] it was -19%; in assay [6] it was -5.4%.
For `CC1=NC(=Cc2ccc(O)cc2)C(=O)N1n1c(-c2ccccc2)nc2ccccc2c1=O`, the growth inhibition in assay [1] is -4.7%; in assay [2] it was -10.3%; in assay [3] it was -5.35%; in assay [4] it was 2.6%; in assay [5] it was -10.8%; in assay [6], 3.45%.
For `N#CCCN(CCC#N)c1ccc(/C=C2\N=C(CN3C(=O)c4ccccc4C3=O)OC2=O)cc1`, the growth inhibition in assay [1] is -20.1%; in assay [2] it was 4.25%; in assay [3], 7.05%; in assay [4] it was 11.3%; in assay [5] it was 0.05%; in assay [6], 7.55%.
In the case of `Cc1cc(/C=N/NC(=O)c2ccccc2NC(=O)c2ccccc2Cl)ccc1O`, the growth inhibition in assay [1] is 20.6%; in assay [2], 9.8%; in assay [3] it was 39.2%; in assay [4] it was 11.9%; in assay [5], 9.1%; in assay [6], 34.8%.
Regarding `O=c1c(O)c(-c2ccccc2)oc2c(CP(=O)(O)O)cccc12`, the growth inhibition in assay [1] was 5.05%; in assay [2], -19.1%; in assay [3], -17.3%; in assay [4] it was -12.5%; in assay [5], -2.45%; in assay [6] it was -18%.
Turning to `c1ccc(-c2ccc(-c3ccccc3)cc2)cc1`, the growth inhibition was -14.5% in assay [1]; -9.4% in assay [2]; -15.1% in assay [3]; -15.2% in assay [4]; 18.6% in assay [5]; -30.9% in assay [6].
Turning to `C=CCSc1nc2ccc(N3C(=O)C4C5C=CC(C5)C4C3=O)cc2s1` (stereo unspecified), the growth inhibition in assay [1] is -15.2%; in assay [2], -2.75%; in assay [3] it was -6.35%; in assay [4] it was -17.6%; in assay [5] it was -8.3%; in assay [6] it was -27.9%.
Consider `Cc1cccc(Cl)c1NC(=O)Nc1ccc(Cl)cc1C(=O)c1ccccc1`, for which the growth inhibition in assay [1] is 5.5%; in assay [2] it was -4.1%; in assay [3], 6.75%; in assay [4] it was 4.2%; in assay [5] it was 7.45%; in assay [6], -9.6%.
On to `CCOC(=O)C1=C(Nc2ccc(F)cc2)C(=O)N(C(C)(C)C)C1`, for which the growth inhibition in assay [1] is 8.05%; in assay [2] it was 1.3%; in assay [3] it was 27.5%; in assay [4], 6.35%; in assay [5] it was 31.4%; in assay [6], 21.6%.
For `O=C(/C=C/c1ccc(Cl)cc1)c1ccccc1O`, the growth inhibition in assay [1] is -9.15%; in assay [2], 9.8%; in assay [3], -6.05%; in assay [4] it was -10.8%; in assay [5], -1.25%; in assay [6] it was 11.1%.
Consider `CN(CCN1CCOCC1)C(c1ccccc1)c1ccccc1`, for which the growth inhibition in assay [1] was 83.7% (active); in assay [2], 66.3%; in assay [3], 87.9% (active); in assay [4], 61.8%; in assay [5], 52.4%; in assay [6], 67.4%.
For `Brc1cccc2ccccc12`, the growth inhibition in assay [1] is 23.6%; in assay [2] it was -13.9%; in assay [3], 0.7%; in assay [4] it was -38%; in assay [5], -12.3%; in assay [6] it was 6.85%.
With `NC(=O)OC1CCN(c2cccc(Cl)c2)C1` (stereo unspecified), the growth inhibition was -8.1% in assay [1]; -22.3% in assay [2]; -16.1% in assay [3]; 23.5% in assay [4]; -18.8% in assay [5]; 1.75% in assay [6].
